Assay results reported in PubChem BioAssay AID2029 (NMMLSC, 2009).
“And” between values parts separate entries of the source, which are not always exact repeats. Identical values can stand only once. Hit rate of the full screen: of about 320,000 compounds, about 210 (0.066%) were called active. The list comes from a sample in which actives are over-represented; it also holds similar structures and randomly drawn compounds. Unmarked numbers belong to inactive results.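 Rule for the calls: active = GFP response relative to DMSO above a set limit, near the screen mean plus 3 SD (cut at about 150% in these data); inconclusive = Fewer than 70 cells measured for a yeast strain; inactive = the rest.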

Test: TOR pathway RTG branch CIT2 reporter changes – S. cerevisiae, GFP fusion, multiplex flow cytometry, MLPCN library, primary screen (AID 2029);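 note: ratio of well median GFP fluorescence to mean of DMSO wells on the plate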
Details: S. cerevisiae CIT2-GFP strain, 3 h, at 10 µM, active compounds read high, 100 means same as DMSO wells

| SMILES | GFP response vs DMSO |
| --- | --- |
| COc1ccc(-n2nnc3c(=O)n(CC(=O)N4CCC(Cc5ccccc5)CC4)cnc32)cc1 | 89.3% |
| COc1ccc(C2(C)ON(c3ccccc3C(F)(F)F)C2=O)cc1 (stereo unspecified) | 97% |
| CCN(CC(=O)Nc1cc(Cl)ccc1C)C(=O)Cn1c(=O)cnc2ccccc21 | 110% |
| O=C1Nc2cc(Cl)c(Cl)cc2N(O)N1c1cc(Cl)cc(Cl)c1 | 97.6% |
| COc1ccc(NC(=O)CC(NC(C)c2ccccc2)C(=O)O)cc1 (stereo unspecified) | 101% |
| O=C(Nc1ccc(-c2cscn2)cc1)C1CCCN(Cc2ccc(CO)o2)C1 (stereo unspecified) | 97.5% |
| COc1ccc(C(=O)NC2CC2)cc1OC1CCN(Cc2ccc(SC)cc2)CC1 | 114% |
| CC[n+]1cc(C)ccc1/C=C/c1ccc(N(C)C)cc1 | 158% (active) |
| CN1CCN(C(=O)C(=O)c2cn(CC(=O)N3CCCC3)c3ccccc23)CC1 | 103% |
| O=C(COC(=O)Cn1cnc2ccccc2c1=O)NCC12CC3CC(CC(C3)C1)C2 | 101% |
| Cc1ccc(CNC(=O)C(=O)c2cn(CC(=O)N3CCCC3)c3ccccc23)cc1 | 104% |
| COc1ccc(NC(=O)CCn2ccnc2)c(OC)c1 | 106% |
| O=C(NC(=S)NC1CCS(=O)(=O)C1)c1cccc([N+](=O)[O-])c1 (stereo unspecified) | 155% (active) |
| CC(=O)c1ccc(S(=O)(=O)NCc2nnnn2-c2ccccc2)cc1 | 108% |
| CC(C)(C)CN1C(=O)C(=O)NC[C@H]1Cc1cccc2ccccc12 | 101% |
| COc1ccc(CNS(=O)(=O)c2cc(-c3cc(C)no3)ccc2C(C)C)cc1 | 95.4% |
| CCOC(=O)CSc1nc(N2CCOCC2)c2c(c1C#N)CC(C(C)C)OC2 (stereo unspecified) | 104% |
| CCN(CC(=O)Nc1c(F)cccc1F)C(=O)CN1c2cccc3cccc(c23)S1(=O)=O | 104% |
| O=C(O)CC(SCC(=O)Nc1ccc(Br)cc1)C(=O)O (stereo unspecified) | 101% |
| CC1Cc2ccccc2N1CC(=O)Nc1ccc2c(c1)OC(F)(F)O2 (stereo unspecified) | 82.8% |
| CC(C)(C)OC(=O)NCCCCCNC(=O)c1[nH]cnc1C(=O)Nc1nccs1 | 104% |
| O=C(CSc1nnc(Nc2ccccc2F)s1)NC1CCCC1 | 85.1% |
| COc1ccc(CN2CC[C@H]3C=CC[C@@H](C(=O)N4CCOCC4)[C@H]3C2=O)cc1OC | 99.2% |

| SMILES | GFP response vs DMSO |
| --- | --- |
| CCn1c(/C=C/c2ccc([N+](=O)[O-])o2)nc2ccccc2c1=O | 210% (active) |
| CC1(C)CC(CNCCC(c2ccc(F)cc2)c2ccco2)CCO1 (stereo unspecified) | 109% |
| CC(C)Oc1ccc(/C=N/NC(=O)c2nnn(-c3nonc3N)c2CN(C)C2CCCCC2)cc1 | 99.5% |
| COC(=O)C1=C(C)N(Cc2ccccc2)C(=NCCCOC(C)C)N[C@H]1c1ccccc1 | 69.2% |
| CC(=O)Nc1ccc(Nc2nc3c(S(=O)(=O)c4ccc(C)c(C)c4)nnn3c3ccccc23)cc1 | 106% |
| Cc1ccccc1OC(=O)Cn1c(C(F)(F)F)nc2ccccc21 | 84.2% |
| CCc1ccc2[nH]c(=O)c(Cc3ccccc3)c(O)c2c1 | 105% |
| CCC(=C/c1sc2ccc3ccccc3c2[n+]1C)/C=C1\Sc2ccc3ccccc3c2N1C | 189% (active) |
| Cc1nc(-c2ccc(F)cc2)c(CC(=O)Nc2cc(S(=O)(=O)N3CCCCC3)ccc2C)s1 | 99.9% |
| CCCCOc1ccc(C(=O)NCC(=O)OCC(=O)c2c(N)n(C)c(=O)n(C)c2=O)cc1 | 92.4% |
| CCN(CC)S(=O)(=O)c1ccc(OC(C)C)c(N)c1 | 94.4% |
| COc1ccccc1N1CCN(CC(=O)Nc2ccnn2C2CCCC2)CC1 | 98.2% |
| O=C(N/N=C/c1c[nH]c2ccccc12)c1ccccc1O | 80.8% |
| CC(C)c1ccc2c(c1)c(SC(C)(C)C)c(CC(C)(C)C(=O)O)n2Cc1ccc(Cl)cc1 | 112% and 88.8% |
| Cc1cc(NC(=O)/C=C/C(=O)N(CC(=O)NC2CCCC2)c2ccc(F)cc2)no1 | 96.7% |
| CCn1c(/C=C/Nc2ccccc2)[n+](CC)c2ccc(C(=O)OCC(F)(F)F)cc21 | 97.8% |
| O=S(=O)(c1ccc(Br)cc1)n1ccc2ccccc21 | 77.6% |
| CC(C)=CCN1CCN(CCCc2ccccc2)CC1CCO (stereo unspecified) | 105% |
| Cc1ccc(S(=O)(=O)c2nnn3c2nc(N2CCN(c4ccccn4)CC2)c2ccccc23)cc1 | 94.5% |
| Cn1ccc(NC(=O)Nc2ccc(Cl)cc2)n1 | 95.9% |
| CCn1c(=O)c([N+](=O)[O-])c(NCc2ccc3c(c2)OCO3)c2ccccc21 | 88.2% |
| Cc1cccc[n+]1CC(=O)c1ccccc1 | 113% |
| CC1(C)CC(=O)C=C(N2CCOCC2)C1 | 93.2% |

| SMILES | GFP response vs DMSO |
| --- | --- |
| C=CCNc1nc(Nc2ccc(Cl)cc2)nc(OC)n1 | 87% |
| Cc1cccc(CSc2ccc(-c3cccs3)nn2)c1 | 87.4% |
| Cc1cc(C(=O)CC#N)c(C)n1-c1c(C)n(C)n(-c2ccccc2)c1=O | 92.1% |
| CN(C)S(=O)(=O)c1cc(C(=O)Nc2ccn(C)n2)c(Cl)cc1Cl | 6000% [may fluoresce green] (active) |
| O=C(COC(=O)c1cc(S(=O)(=O)N2CCOCC2)ccc1Cl)NCCc1ccccc1 | 98.2% |
| O=C(NNc1cc(Cl)ccc1Cl)c1cccnc1Cl | 107% |
| CCCCC[C@@H]1C=C(C(=O)O)[C@H](c2ccc(C#N)cc2)N1S(=O)(=O)c1ccc(C)cc1 | 88.2% |
| COc1ccc(/C=N/NC(=O)C(C)N(c2ccc(OC)cc2)S(C)(=O)=O)cc1 (stereo unspecified) | 109% |
| CN1CCC(=NNC(=O)CN(c2cccc(Cl)c2)S(C)(=O)=O)CC1 | 95.2% |
| COc1cc(C(=O)N(C)Cc2cccc(OC)c2OC)ccc1OCC(=O)Nc1cccc(C(F)(F)F)c1 | 101% |
| CC1CCC(C(C)C)C(=O)/C1=C\c1ccc(NC(=O)CCC(=O)O)cc1 (stereo unspecified) | 103% |
| CC(=O)Nc1ccc(S(=O)(=O)Nc2ccc(-c3ccc4nnc(C)n4n3)cc2)cc1 | 102% |
| O=C(COC(=O)C12CC3CC(CC(O)(C3)C1)C2)NC12CC3CC(CC(C3)C1)C2 | 88.4% |
| CC1=C2C(=O)OC(c3ccoc3)C2(C)CCC1 (stereo unspecified) | 103% |
| Cc1c(NC(=O)CSCc2ccccc2)cccc1C(=O)O | 106% |
| CCn1c(SCC(=O)Nc2nc(C)cs2)nnc1C(C)NC(=O)c1ccccc1 (stereo unspecified) | 101% |
| Cc1ccc2c(=O)oc(N(C)C)nc2c1 | 105% |
| CN(C)CCN(C(=O)C1=COCCO1)c1nc2ccc(Cl)cc2s1 | 92.3% |
| CCc1ccc(Oc2coc3cc(O)ccc3c2=O)cc1 | 94.9% |
| COc1ccc(CCNC(=O)C(=O)Nc2ccc3nc4n(c(=O)c3c2)CCCCC4)cc1OC | 96.1% |
| Cc1c(C2=CCN(S(=O)(=O)c3ccc(Cl)cc3)CC2)c2ccccc2n1C | 98.5% |
| O=C(NCCCn1ccnc1)/C(=C\c1ccccc1F)NC(=O)c1ccccc1 | 93.1% |
| COCCCNS(=O)(=O)c1cccc(S(=O)(=O)c2cccc(S(=O)(=O)NCCCOC)c2)c1 | 115% |

| SMILES | GFP response vs DMSO |
| --- | --- |
| CC(=O)N1CC2(C)CN(C(C)=O)CC(C)(C1)C2=O | 107% |
| O=c1[nH]c(CN2CCN(S(=O)(=O)c3ccc4c(c3)OCCO4)CC2)nc2sc3c(c12)CCCC3 | 101% |
| CCOc1cccc(-c2nnc(SCC(=O)NC3CC3)n2C)c1 | 98.9% |
| O=C(NCC(F)(F)F)Nc1nnc(C(F)(F)F)s1 | 97.4% |
| CCC(C)(C)C1CCC(=NNC(=O)c2ccc(Br)o2)CC1 (stereo unspecified) | 97.7% |
| O=C(N/N=C1\CCSC1)c1cc(Cl)ccc1O | 102% |
| Cc1cc2cc3c(N)[nH]nc3nc2cc1C | 113% |
| C#CCN(N(C)c1ncc(C(F)(F)F)cc1Cl)S(=O)(=O)c1ccc2ccccc2c1 | 101% |
| CCc1nc2cccnc2n1-c1ccc(C(=O)O)cc1 | 102% |
| O=C(c1ccc(F)cc1)c1cn(Cc2ccc(F)cc2)c2cc3c(cc2c1=O)OCCO3 | 97% |
| O=C(Oc1cccc(C(=S)N2CCOCC2)c1)c1cccc(Cl)c1 | 94.4% |
| CC(C)NC(=O)C(c1ccc(F)cc1)N(C(=O)CCC(=O)Nc1ccccn1)c1ccccc1F (stereo unspecified) | 88.4% |
| COc1ccc(NC(=O)CN(C)C(=O)c2n[nH]c3ccccc23)cc1 | 101% |
| CO[C@H]1[C@@H]2C=CO[C@@H](O[C@H]3O[C@@H](CO)[C@H](O)[C@@H](O)[C@@H]3O)[C@@H]2[C@@]2(CO)O[C@@H]12 | 109% |
| O=C(NCC1CCCO1)c1ccccc1-c1nc(-c2ccccc2Cl)no1 (stereo unspecified) | 77% |
| CC1(C)C2CC=C(/C=N/NC(=O)C3CC3)C1C2 (stereo unspecified) | 91.7% |
| Oc1cccc2ccc(/C=C/c3ccc(Br)s3)nc12 | 98.5% |
| CC(=O)NC1C(Oc2ccc(C=O)cc2)OC(COC(C)=O)C(OC(C)=O)C1OC(C)=O (stereo unspecified) | 102% |
| O=C(NCC(=O)N1CCCCCCC1)c1ccccc1Cl | 106% |
| CCn1c(SCC(=O)Nc2ccccc2F)nc2c(c1=O)SC(C)C2 (stereo unspecified) | 100% |
| CCCc1nn(C)c2c(=O)[nH]c(-c3cc(S(N)(=O)=O)ccc3OCC)nc12 | 96% |
| CCCOc1ccc(C2NC(=O)NC(c3ccccc3)=C2C(C)=O)cc1OCC (stereo unspecified) | 98.7% |
